In PubChem BioAssay AID1645838 (ICCB-Longwood Screening Facility, Harvard Medical School, 2021) one finds z-score, cell count and outcome data, which are given here for 23 compounds.

Molecules are shown by their SMILES. Where “and” joins values, the source holds several entries; their conditions need not be identical. Identical values can stand only once. Screen size: about 2,000 compounds; about 100 (5%) were called active. Rule as the data show it: active = z-score above about 2; inactive = the rest. Shown is part of a subset that was picked to be rich in actives.

The nature of this experiment: modulators of mitochondrial supercomplex assembly, cell-based, luminescence, Hoechst nuclei count (AID 1645838).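 As to all read-outs here: control cybrid cells.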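 As to z-score: higher means more mitochondrial supercomplex formation.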 The following applies: Cells, luminescence/Hoechst cell count ratio, supercomplex reporter; for z-score: stronger effect = higher value; for cell count: measured here: cell number, Hoechst nuclei count.
The mark [1] stands for this setting: library stock concentration (final well concentration not given) 80 uM.
[2] abbreviates: library stock concentration (final well concentration not given) 400 uM.
Setting [3] is: library stock concentration (final well concentration not given) 2 mM.
Where [4] appears, read: library stock concentration (final well concentration not given) 10 mM.
The mark [5] stands for this setting: library stock concentration (final well concentration not given) 46 uM.
[6] abbreviates: library stock concentration (final well concentration not given) 278 uM.
The mark [7] stands for this setting: library stock concentration (final well concentration not given) 1.67 mM.

As for `NC1=NC(=O)/C(=C/c2ccc(O)cc2)S1`, the z-score was 0.333 (inactive) and the cell count is 5020.
For `CCCCCCCC/C=C\CCCCCCCC(=O)OCC(O)COP(=O)(O)O` (stereo unspecified), the z-score was -0.58 (inactive) and the cell count is 5650.
Regarding `O=C(O)CCC/C=C\C[C@@H]1[C@@H](/C=C/[C@@H](O)COc2cccc(C(F)(F)F)c2)[C@H](O)C[C@@H]1O`, the z-score was -0.654 (inactive) and the cell count amounted to 5730.
Turning to `Cc1ccc(COC(=O)N2CCC(CNc3ncccn3)C(F)C2)cc1` (stereo unspecified), the z-score is -0.136 (inactive) under setting [1], 0.087 (inactive) under setting [2], -0.148 (inactive) under setting [3] and -0.243 (inactive) under setting [4]. Besides, the cell count by setting is: under setting [1], 5400; under setting [2], 5130; under setting [3], 5140; under setting [4], 5210.
As for `CCCS(=O)(=O)Nc1ccc(F)c(C(=O)c2c[nH]c3ncc(-c4ccc(Cl)cc4)cc23)c1F`, the z-score was -0.652 (inactive) and -0.181 (inactive) under setting [1]; -0.587 (inactive) and -0.185 (inactive) under setting [2]; -0.572 (inactive) and -0.608 (inactive) under setting [3]; 0.969 (inactive) and -0.885 (inactive) under setting [4]. In addition, the cell count was 4780 and 6010 under setting [1]; 4780 and 5900 under setting [2]; 4410 and 5850 under setting [3]; 2140 and 5020 under setting [4].
Turning to `O=C(O)c1ccc(-c2c[nH]c3ncc(-c4ccccc4)cc23)cc1C1CCCC1`, the z-score under setting [5] is -0.226 (inactive), the z-score under setting [6] is -0.179 (inactive), the z-score under setting [7] is -0.154 (inactive) and the z-score under setting [4] is 2.58 (active). In addition, the cell count under setting [5] amounted to 6280, the cell count under setting [6] came out at 6090, the cell count under setting [7] came to 5580 and the cell count under setting [4] came out at 1970.
As to `Cn1cc(C=C2C(=O)Nc3cccnc32)c2ccccc21`, the z-score under setting [1] was -0.136 (inactive), the z-score under setting [2] was -0.0135 (inactive), the z-score under setting [3] was -0.221 (inactive) and the z-score under setting [4] is -0.519 (inactive). The cell count reads like this: under setting [1], 5300; under setting [2], 5320; under setting [3], 5410; under setting [4], 4520.
Turning to `Cn1c(SCC(=O)N2CCCC2C(=O)Nc2ccccc2-c2ccccc2)nc2ccccc21` (stereo unspecified), the z-score is, setting by setting: under setting [1], -0.422 (inactive); under setting [2], -0.389 (inactive); under setting [3], -0.142 (inactive); under setting [4], -0.283 (inactive). The cell count reads like this: under setting [1], 5510; under setting [2], 5800; under setting [3], 5780; under setting [4], 5710.
As for `CC(C)CCOc1ccc(NC(=S)Nc2ccc(OCCC(C)C)cc2)cc1`, the z-score is -0.0536 (inactive) and the cell count was found to be 5220.
As for `Cc1nc2ccc(-n3ncc(C(=O)c4cc5ccccc5[nH]4)c3N)cc2[nH]1`, the z-score was -0.114 (inactive) under setting [1], -0.221 (inactive) under setting [2], -0.0631 (inactive) under setting [3] and 5.29 (active) under setting [4]. Moreover, the cell count reads like this: under setting [1], 5810; under setting [2], 5920; under setting [3], 5510; under setting [4], 3410.
On to `CCCCC[C@H](O)/C=C/[C@H]1[C@H](O)CC(=O)[C@@H]1C/C=C\CCCC(=O)OCC(O)CO` (stereo partly specified), for which the z-score was 0.364 (inactive) and the cell count worked out at 5190.
Consider `CCCNC1CCc2nc(N)sc2C1` (stereo unspecified), for which the z-score was -0.399 (inactive) under setting [1], -0.375 (inactive) under setting [2], -0.412 (inactive) under setting [3] and -0.168 (inactive) under setting [4]. Further, the cell count reads like this: under setting [1], 6960; under setting [2], 6720; under setting [3], 6830; under setting [4], 6380.
As for `CCOc1ccc(S(=O)(=O)N(CC(=O)N=Nc2c(O)[nH]c3ccccc23)c2ccccc2)cc1`, for the setting “library stock 10 mM”, the outcome was “inactive; censored for cell count”. The z-score reads like this: under setting [1], 0.0734 (inactive); under setting [2], 0.0751 (inactive); under setting [3], 0.419 (inactive). Moreover, the cell count under setting [1] came out at 5190, the cell count under setting [2] was found to be 5160 and the cell count under setting [3] turned out to be 4350.
Consider `CC/C=C\C/C=C\C/C=C\C/C=C\CCCCC(=O)OCC`, for which the z-score was -0.596 (inactive) and the cell count worked out at 5380.
As to `Nc1nccc2c1ncn2C1C=C(CO)C(O)C1O` (stereo unspecified), the outcome (library stock 10 mM) was “inactive; censored for cell count”. The z-score reads like this: under setting [5], -0.246 (inactive); under setting [6], 0.747 (inactive); under setting [7], 2.95 (active). For the same compound, the cell count runs as follows: under setting [5], 5790; under setting [6], 4240; under setting [7], 1810.
Take `CCCCCCCCCCCC(=O)NC[C@]1(C)CCC[C@]2(C)c3ccc(C(C)C)cc3CC[C@@H]12`: the z-score is 0.0192 (inactive) and the cell count worked out at 4880.
As for `CCCCCCCCCCCCCCCC(=O)OC[C@@H](O)COP(=O)(O)O`, the z-score was 0.759 (inactive) and the cell count stood at 4710.
Turning to `CC(=O)O[C@@]12C[C@@H](C)[C@@]3(O)[C@@H](C=C(CO)C[C@]4(O)C(=O)C(C)=C[C@@H]34)[C@@H]1C2(C)C`, the z-score is 2.36 (active) and the cell count worked out at 5140.
For the compound `CCCCC[C@H](O)/C=C/[C@H]1C=CC(=O)[C@@H]1CCCCCCC(=O)O`, the z-score was 0.664 (inactive) and the cell count was 4830.
Turning to `Cc1nc(Nc2n[nH]c3c2CN(C(=O)NC(CN(C)C)c2ccccc2)C3(C)C)c2sccc2n1` (stereo unspecified), the outcome is, setting by setting: (library stock 1.67 mM) “inactive; censored for cell count”; (library stock 10 mM) “inactive; censored for cell count”. The z-score is, setting by setting: under setting [5], 0.353 (inactive); under setting [6], 1.68 (inactive). Besides, the cell count was found to be 4470 under setting [5] and 2250 under setting [6].
In the case of `Oc1ccc(Nc2nc(-c3ccc(Cl)cc3)cs2)cc1`, the z-score is -0.695 (inactive) and the cell count came to 4930. Under setting [1], the z-score was 0.00338 (inactive) and the cell count was found to be 5690. Under setting [2], the z-score was -0.177 (inactive) and the cell count turned out to be 5570. Also, under setting [3], the z-score is -0.154 (inactive) and the cell count came to 5530. Moreover, under setting [4], the z-score was 1.99 (active) and the cell count amounted to 2610.
For `Cc1cccc(Nc2nc(-c3ccncc3)cs2)c1`, the z-score is -0.555 (inactive) and the cell count came to 5440.
As to `COc1cccc(OC)c1-c1ccc(CC(NC(=O)c2c(Cl)cccc2Cl)C(=O)O)cc1` (stereo unspecified), the z-score was -0.0712 (inactive) under setting [5], -0.126 (inactive) under setting [6], -0.192 (inactive) under setting [7] and -0.205 (inactive) under setting [4]. The cell count is 5760 under setting [5], 5740 under setting [6], 5820 under setting [7] and 5840 under setting [4].
